Screening data (PubChem)
Mtb hypoxia inh: inhibitors of hypoxia-regulated fluorescent reporter in Mycobacterium tuberculosis; M. tuberculosis hypoxia-regulated fluorescent reporter, fluorescence; AID 1159583; actives 0.1% (n = 300,000); fluorescence inhibition, % (test concentration not listed); in the data active = fluorescence inhibition mostly above about 23%, no sharp cut-off; inactive = mostly below about 17%
PrPC surface inh: reduces human prion protein on the cell surface; P04156; inhibition, % at 13.8 µM; actives 0.43% (n = 370,000); cell surface PrPC, TR-FRET read-out; in the data active = inhibition above about 24%; also: 0% = median of the test wells and 100% = reference compound wells
DUSP3 inh: blocks human VHR1 dual specificity phosphatase. actives 0.52% (n = 290,000). AID 1654. P51452. recombinant VHR phosphatase, pNPP absorbance. inhibition, % at 13.3 µM; in the data active = inhibition above about 50%
Target sequence (P51452 whole entry, looked up): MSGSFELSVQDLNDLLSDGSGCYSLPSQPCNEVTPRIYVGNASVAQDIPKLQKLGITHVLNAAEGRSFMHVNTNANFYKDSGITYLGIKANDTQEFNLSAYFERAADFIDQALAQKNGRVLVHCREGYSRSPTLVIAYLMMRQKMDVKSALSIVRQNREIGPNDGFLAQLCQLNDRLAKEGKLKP
MazF activator: activators of E. coli MazEF toxin-antitoxin RNase; P0AE70; FAM/BHQ RNA-DNA oligo cleavage fluorescence, 5 h; activation, % at 20 µM; actives 0.32% (n = 350,000); AID 504720; in the data active = activation above about 50%
Target sequence (P0AE70 whole entry, looked up): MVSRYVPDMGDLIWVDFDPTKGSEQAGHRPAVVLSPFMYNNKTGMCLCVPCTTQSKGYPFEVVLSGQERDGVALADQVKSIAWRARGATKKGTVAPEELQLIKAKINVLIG
PrP 5UTR inh: inhibition of PrP 5' UTR reporter expression. actives 0.35% (n = 340,000). cell-based PrP 5' UTR mRNA reporter, plate reader. inhibition, % (test concentration not listed); in the data active = inhibition above about 52%; also: 0 = median of the neutral control wells
3CLpro inhibitor: SARS-CoV 3CLpro protease inhibition. P0C6X7. recombinant SARS-CoV 3CLpro, quenched FRET peptide cleavage. inhibition, % at 6 µM. actives 0.14% (n = 290,000); in the data active = inhibition above about 12%
* marks the source's active call; other numbers are inactive results; x = not tested or not shown; + = active, no number; ! = repeats disagree. A selection: hits, their analogues and other compounds. The true share with any hit is near 1.5%.

SMILES	Mtb hypoxia inh	PrPC surface inh	DUSP3 inh	MazF activator	PrP 5UTR inh	3CLpro inhibitor
CCOCCCNC(=S)N1CCCN(c2nc3cc(C)c(C)cc3cc2C#N)CC1	0	-7	52*	-5	-15	2
CNCC1Oc2c(NS(=O)(=O)c3ccccc3)cccc2C(=O)N(C(C)CO)CC1C (stereo unspecified)	8	x	x	x	x	x
CC(=NNS(=O)(=O)c1ccccc1)c1ccc2c(c1)OCO2	0	x	x	x	x	x
O=C(NCCCN1CCCCC1)c1ccc(CS(=O)c2ccc(Cl)cc2)o1 (stereo unspecified)	2	-4	73	-19	4	1
O=C1CC2c3c(cccc3CN1Cc1ccccc1F)CC(O)C2O (stereo unspecified)	14	x	x	x	x	x
CCC(=O)c1cn(CC(=O)Nc2ccccc2Cl)c2ccccc12	-5	16	20	54*	-1	-3
CC(C)=CCC/C(C)=C/CNC(=O)C[C@H]1C[C@H](C(=O)N2CCCCC2)[C@@]2(CCc3ccccc3)c3[nH]c4cc(-c5ccco5)ccc4c3CCN2C1=O	-10	x	x	75*	-10	x
O=C(CCC1CCCN(C(=O)c2ccccc2Cl)C1)N1CCN(c2ccccn2)CC1 (stereo unspecified)	1	1	52*	8	-14	-2
CC(=O)NC(CSC(CC(=O)c1ccco1)c1ccc(C)cc1)C(=O)O (stereo unspecified)	15	-5	26	249*	-72	5
COC[C@H]1OC(=O)c2coc3c2[C@@]1(C)C1=C(C3=O)[C@@H]2CCC(=O)[C@@]2(C)C[C@H]1OC(C)=O	x	-11	x	67*	15	x
Cn1nc2c3cc(F)ccc3n(Cc3ccc(F)cc3)cc-2c1=O	-2	-13	22	4	-9	-3
Cc1ccc(OCCCC(=O)Nc2nc3ccccc3[nH]2)cc1	3	7	17	10	-82	-2
Cc1cc(OC(C)C(=O)NCCCN2CCOCC2)ccc1Cl (stereo unspecified)	-9	-1	50*	-2	-20	5
O=C(Oc1ccc2c(c1)O/C(=C\c1ccncc1)C2=O)c1ccccc1	8	-4	13	220*	-9	2
CC(C)(C)NC(=O)CCN(N=Cc1ccc([N+](=O)[O-])o1)C1=NS(=O)(=O)c2ccccc21	10	x	x	x	x	x
CCOC(=O)C1=C(C)n2c(sc(=C3C(=O)Nc4ccccc43)c2=O)=NC1c1ccc(OC)cc1 (stereo unspecified)	13	x	x	x	x	x
CC1CCN(c2ccc3nnc(CCC(=O)N4CCCCC4)n3n2)CC1	12	0	-17	9	0	6
Nc1ccc(C2(c3ccc(N)cc3)c3ccccc3-c3ccccc32)cc1	50*	-3	7	-1	-15	2
CC1CN(C(C)CO)C(=O)c2cccc(NC(=O)c3ccncc3)c2OC1CN(C)C(=O)NC1CCCCC1 (stereo unspecified)	7	x	x	x	x	x
COc1ccccc1N=c1oc2c(OC)cccc2cc1C(=O)NCc1ccco1	3	x	24	69*	-21	1
CC12CCC(CC1=N/N=C1/NC(=O)/C(=C\c3ccc(Cl)cc3)S1)C2(C)C (stereo unspecified)	6	x	x	x	x	x
CC1CN(C(=O)CCC(=O)NCCCc2ccccc2)c2ccccc2O1 (stereo unspecified)	3	-8	25	0	-13	1
CC(=O)NN=Cc1cc(C(C)C)cc(C=NNC(C)=O)c1O	-13	x	x	x	x	x
COc1ccccc1NS(=O)(=O)c1cccc(NC(=O)Nc2cccc(Cl)c2)c1	x	6	6	77*	-3	7
Cc1cc(C)n(-c2nc3ccccc3nc2Nc2ccc3c(c2)OCO3)n1	0	1	-16	-8	-20	-1
SMILES	Mtb hypoxia inh	PrPC surface inh	DUSP3 inh	MazF activator	PrP 5UTR inh	3CLpro inhibitor
O=C(O)COc1ccccc1C=NNC(=O)COc1ccc(-c2ccccc2)cc1	5	x	x	x	x	x
Cc1ccc(NC2CCCN(C(=O)CCc3ccncc3)C2)cc1C (stereo unspecified)	-10	3	19	0	9	-1
O=C(c1ccc(F)cc1)N1CCC2(CC1)NCCc1[nH]cnc12	-6	-1	56*	-17	-5	-2
O=C(NC1CC1)C1=C[C@H](c2ccc(C(F)(F)F)cc2)C[C@H](OCc2ccc(CO)cc2)O1	x	3	7	199*	2	3
COc1ccc(CN(C)C(=O)COC(=O)c2cc([N+](=O)[O-])ccc2N2CCCC2)c(OC)c1OC	22*	-20	x	5	-6	x
OCC1(CCc2ccccc2)CCN(C/C=C/c2ccccc2)CC1	6	0	56*	-17	-24	-6
CN1C(=S)N(c2cccnc2)C(=O)/C1=C\c1ccc(N(C)C)cc1	24	7	26	-90	-26	0
COC(=O)c1ccc(OCC2NCCc3cc(OC)c(OC)cc32)cc1 (stereo unspecified)	2	x	56*	0	-1	1
Cc1cc(C(=O)CSc2nncn2C)c(C)n1-c1ccccc1	12	3	26	57*	-78	-1
Cc1cn(C(C(=O)NCCCCCCCCCCC(=O)N2CCN(C(=O)OC(C)(C)C)CC2)C(C)O)nn1 (stereo unspecified)	-3	x	x	x	x	x
COCc1nnc(NS(=O)(=O)c2ccc(F)cc2)s1	3	2	2	8	-19	1
N#C/C(=C\c1cccc(NC(=O)c2ccccc2Cl)c1)C(=O)NCCc1ccccc1	12	-1	55*	4	-31	0
Cc1c(N2C(=O)/C(=C\c3ccc(N(C)C)cc3)N(C)C2=S)c(=O)n(-c2ccccc2)n1C	x	-55	30	131*	-22	0
CC[n+]1c(/C=C/N(C)c2ccccc2)n(-c2ccccc2)c2ccc(-c3nc4ccccc4s3)cc21	x	x	4	68*	15	-48
COc1ccc(C=Nn2c(C)nc3ccccc3c2=O)cc1	-9	x	x	x	x	x
COc1cc(C=CC(=O)OCC(=O)NC(=O)NC(C)C)cc(OC)c1OC	-1	x	x	x	x	x
COc1cccc(C(=O)NCC(=O)NN=C(C)C=Cc2ccccc2)c1	0	x	x	x	x	x
Oc1ccccc1C=NN=Cc1c(O)ccc2ccccc12	x	5	x	+	1	x
CC1(Cc2ccc(Cl)cc2)C(=O)Nc2ccc(S(=O)(=O)NC3CCCCC3)cc21 (stereo unspecified)	x	11	x	x	x	x
Cc1ccc2[nH]c3c(N4CCN(Cc5ccccc5)CC4)ncnc3c2c1	4	29*	36	3	10	-4
O=C(NCCNS(=O)(=O)c1ccccc1)c1ccc([N+](=O)[O-])cc1	-1	-22	58*	0	2	0
CCN(C[C@H]1N[C@@](Cc2ccccc2)(C(=O)OC)[C@H]2C(=O)N(C)C(=O)[C@@H]12)S(=O)(=O)c1ccc(C(F)(F)F)cc1	0	-7	x	3	-4	x
CCCCCC(=O)Nc1cccc(C2=NOC3(C2)CC(C(N)=O)N(C(=O)c2ccc(OC)cc2)C3)c1 (stereo unspecified)	7	x	x	x	x	x
S=c1[nH]nc(COc2ccccc2)n1N=C/C=C/c1ccco1	6	x	x	x	x	x
O=C1C2C3C=CC(C3)C2C(=O)N1N=Cc1cn(Cc2ccc(F)cc2)c2ccccc12 (stereo unspecified)	5	x	x	x	x	x
COc1cc(C(C)=O)ccc1OCc1cc(C(=O)N(C)CCC2CCCCO2)no1 (stereo unspecified)	4	-1	58*	6	-64	0
N/C(=N\OC(=O)COc1ccccc1)c1cccnc1	5	0	x	6	-45	x
